This is a sample that favours compounds with a hit; in the whole collection about 12% have one here.
Sfp inh: qHTS Assay for Inhibitors of Bacillus subtilis Sfp phosphopantetheinyl transferase (PPTase); Potency, µM, for the others: largest response in the series, negative = inhibition, hits mostly inhibitors; AID 1490, 2009; 4'-phosphopantetheinyl transferase ffp (Bacillus subtilis), Q9F4F7; hit rate 3.5% among 310,000; Biochemical Sfp PPTase activity, qHTS;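 further: the enzyme is Sfp with the accession as filed and its product quenches rhodamine fluorescence; 0% = enzyme reaction without inhibitor and -100% = no enzyme wells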
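Compounds were incubated with enzyme (final 15 nM) for 15 min at room temperature before substrate addition started the reaction. Fluorescence at 525 nm excitation, 598 nm emission was recorded immediately and after 30 minutes.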
JMJD2A Tudor: qHTS Assay for Inhibitors of JMJD2A-Tudor Domain; hit rate 4.4% among 390,000; AlphaScreen JMJD2A-Tudor / H3K4me3 peptide binding; AID 504339, 2011; Potency, µM (highest dose often 114 µM), without a hit: at the highest dose activity change, negative = inhibition, usual class: inhibitors; further: on the % scale 0 is the no-effect control and ±100 the full control effect; nearly all actives have a fitted effect of over 50% in size
HP1b chromo inh: HTS for Inhibitors of HP1-beta Chromodomain Interactions with Methylated Histone Tails. Potency, µM (titrated, usually from 114 µM), for inactives: at the top dose activity change, negative = inhibition, usual class: inhibitors. AlphaScreen HP1-beta / biotin-H3K9me3 peptide binding. hit rate 0.56% among 390,000. Chromobox protein homolog 1 (Homo sapiens), P83916. AID 540317, 2011; further: nearly all actives have a fitted effect of over 70% in size
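HP1-beta protein (50 nM final) preincubated 30 min at room temperature with biotinylated H3(1-18)K9me3 peptide (50 nM) in PBS pH 7.4, 0.01% Tween-20, then compound added for 30 min. AlphaScreen streptavidin donor/nickel chelate acceptor beads (10 ug/mL final), 30 min dark, luminescence read.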
G9a block: qHTS Assay for Inhibitors of Histone Lysine Methyltransferase G9a | G9a H3K9 monomethylation, AlphaScreen, 2 h | hit rate 8.8% among 350,000 | AID 504332, 2011 | Potency, µM (highest dose often 102 µM), for inactives: at the highest dose activity, negative = inhibition, most hits filed as inhibitors; further: on the % scale 0 is the no-effect control and ±100 the full control effect; nearly all actives have a fitted effect of over 75% in size
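Readings reflect AlphaScreen signal from monomethyl-H3K9 antibody detection. HMT at 20 nM; substrate b-H3K9 500 nM; cofactor SAM 20 uM; 2 h RT reaction; compounds tested as titrations in qHTS with 15 min preincubation.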
BAZ2B block: qHTS Assay for Inhibitors of BAZ2B. AlphaScreen BAZ2B-H3K14Ac peptide displacement. Bromodomain adjacent to zinc finger domain protein 2B (Homo sapiens), Q9UIF8. Potency, µM (series often up to 114 µM), for inactives: top-dose activity change, negative = inhibition, actives largely listed as inhibitors. hit rate 4.4% among 360,000; further: on the % scale 0 is the no-effect control and ±100 the full control effect; nearly all actives have a fitted effect of over 60% in size
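Inhibition is scored as reduced AlphaScreen emission. The BAZ2B/b-H3(5-23)K14Ac complex (50 nM each) in PBS pH 7.4, 0.01% Tween-20 meets compound (up to 110 uM) for 30 min at RT before bead addition.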
L3MBTL1 block: qHTS Assay for the Inhibitors of L3MBTL1. hit rate 0.66% among 230,000. AlphaScreen L3MBTL1–H3K9me1 peptide binding. Potency, µM (highest dose often 57.1 µM), inactives show top-dose activity, negative = inhibition, most hits filed as inhibitors. Lethal(3)malignant brain tumor-like protein 1 (Homo sapiens), Q9Y468. AID 485360, 2010; further: on the % scale 0 is the no-effect control and ±100 the full control effect; nearly all actives have a fitted effect of over 60% in size
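Displacement of a biotinylated histone H3(1-15) peptide monomethylated at Lys9 (75 nM) from L3MBTL1 (50 nM) was measured by AlphaScreen after a 30 min room-temperature compound incubation; cefsulodin titration served as intraplate control.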
* = called active by the depositor; ? = inconclusive; nt = not tested or not shown; ! = a repeat was not active; [ ] = remark or other dose. The call rests on the fitted dose curve; in most records, active means well fitted curve in the direction sought with a large enough effect; inconclusive means small, poorly fitted or top-dose-only effect, or another doubt; inactive means no such curve, though single readings can be large; an effect the other way counts as inactive or inconclusive. Potency means the concentration at half of the fitted maximal effect.

SMILES | Sfp inh | JMJD2A Tudor | HP1b chromo inh | G9a block | BAZ2B block | L3MBTL1 block
CN(C)c1cccc(C(=O)Nc2ccc3nc4n(c(=O)c3c2)CCCCC4)c1 | 7% | ? | -7% | 45µM* | ? | nt
CCOc1cc(N2CCOCC2)c(OCC)cc1NC(=O)COc1ccccc1[N+](=O)[O-] | 5% | -10% | 4% | -25% | -14% | 18%
CCCCS(=O)CC(COc1ccc(Cl)cc1)OC(=O)c1ccccc1 (centres undefined) | -25% | 33% | 89% | 50µM* | 26% | 2%
COc1cc2cc(CNc3ccc(C)cc3)c(=O)n(CC(=O)Nc3ccc(F)cc3F)c2cc1OC | nt | -19% | 11% | ? | -12% | nt
CCOc1cc(N2CCOCC2)c(OCC)cc1NC(=O)CN1CCc2ccccc2C1 | 45µM* | 1.4µM* | ? | 15%[2.33 µM] | 20µM* | ?
CCc1nn(-c2ccccc2)c(=S)c2ccccc12 | 4% | ? | -23%[57 µM] | 14µM* | ? | ?
Cc1cc(C(=O)c2ccc(C(C)(C)C)cc2)c(NC(=O)CCl)s1 | -5% | ? | -11% | 32µM* | -32% | -26%
COc1ccccc1-n1c(SC)nc2c(sc(=S)n2-c2ccccc2)c1=O | 17% | 1% | 25% | 29% | 1% | nt
CCN(CC)S(=O)(=O)c1cccc(N=NC2=C(O)CCCC2=O)c1 | -3% | -27% | 23% | ? | ? | -2%
Nc1c(SCCC(=O)O)ccc2c1C(=O)c1ccccc1C2=O | -2% | ? | ? | 35µM* | 40µM* | nt
Cc1ccsc1/C=N/N1CCN(c2ccccc2)CC1 | 13% | ? | -17% | 18%[2.33 µM] | ? | -26%
O=C1C2=C(Nc3ccccc3SC2c2ccccc2C(F)(F)F)c2ccccc21 (centres undefined) | nt | 22µM* | ? | 11µM* | ? | nt
CN(Cc1ccccc1)C(=O)c1ccc2c(c1)N(Cc1ccccc1F)C(=O)c1ccccc1S2(=O)=O | nt | -16% | 19% | -40%[59 µM] | -12% | nt
O=C(CSc1ncn[nH]1)N1N=C(c2ccc(Cl)cc2)CC1c1ccco1 (centres undefined) | ? | -29% | 27% | ? | 14% | -6%
CCOC(=O)C1CCN(S(=O)(=O)c2ccc3c(c2)CCCN3C(C)=O)CC1 | 6% | -2% | 77% | -7% | -6% | 5%
CCc1ccc2occ(CC(=O)Nc3c(C(=O)c4ccccc4)oc4ccccc34)c2c1 | nt | 47% | 58% | 13%[59 µM] | 16% | nt
COCC(=O)N1CCC2(CCN(Cc3ccc(C#N)cc3)CC2)CC1 | 26% | nt | nt | -8%[12.7 µM] | nt | nt
O=C(Nc1ccccc1Cl)N1CCC2(CC1)Oc1ccccc1C(=O)N2Cc1ccc(F)cc1 | nt | -4% | 21% | -3%[59 µM] | -5% | nt
Cc1cccc(/C=N/NC(=O)c2ccc3c(c2)OCCO3)c1O | 4% | nt | nt | 37% | 20µM* | nt
CC(C)N(C(=O)[C@H]1C[C@H](CC(=O)NCCc2ccccn2)C(=O)N2CCc3c([nH]c4cc(-c5ccco5)ccc34)[C@]12C)C(C)C | nt | 56µM* | -36% | nt | nt | -27%
CC(C)(C)OC(=O)NCCc1nnc(SCC(=O)c2ccc(Cl)cc2)o1 | -37% | -18% | 6% | -3%[12.7 µM] | -24% | 11%
CCCCOc1ccc(NC(=O)CCSc2nccn2C)cc1 | 18% | 3.2µM* | -10% | 11µM* | ? | -6%
CS(=O)(=O)N1N=C(c2ccco2)CC1c1ccccc1 (centres undefined) | -19% | -4% | 36% | ? | 12% | ?
O=C(CSc1ncc2c(n1)-c1ccccc1N(Cc1ccc(F)cc1)S2(=O)=O)c1ccc(Cl)cc1 | nt | 14% | 40% | -2%[59 µM] | 1% | nt
Cc1ccc(CN2CCN(/N=C/c3ccccc3)CC2)cc1 | 4% | ? | ? | ? | ? | ?
SMILES | Sfp inh | JMJD2A Tudor | HP1b chromo inh | G9a block | BAZ2B block | L3MBTL1 block
Cc1ccc(S(=O)(=O)CCc2nnc(NC(=O)c3cnccn3)s2)cc1 | 2% | ? | 25% | ? | -2% | 9%
COC(=O)[C@@]1(Cc2ccc(OC)cc2)[C@@H]2C(=CC(=O)[C@H]2CC(=O)C(=O)N(C)C)CN1C(=O)c1ccccc1 | -1% | -14% | 28% | ? | -35% | -5%
Cc1cc(Br)ccc1NC(=O)CN(C)C(=O)Cn1c(=O)cnc2ccccc21 | -7% | 18µM* | ? | nt | 79µM* | nt
O=C(Nc1ccc2c(c1)OCCO2)C1CCN(S(=O)(=O)c2ccc3c(c2)OCCO3)CC1 | 6% | -21% | 4% | 4%[59 µM] | 1% | nt
Cc1cc(C)c2nc(NNC(=O)c3ccc(S(=O)(=O)N4CCCC(C)C4)cc3)sc2c1 (centres undefined) | -8% | ? | -22% | 45µM* | 8.9µM* | ?
Cc1ccc(C2C(C#N)=C(N)SC(N)=C2C#N)c(C)c1 | 79µM* | 89µM* | 49% | ? | 3% | -23%
COc1ccc(C(=O)N/C(=C\c2ccccc2)C(=O)NC(CCSC)C(=O)O)cc1 (centres undefined) | 23% | -2% | 44% | 56µM* | 10% | 1%
O=C1CCC2(CC1)NC(=O)N(c1ccccc1)N2 | 10% | -6%[11.4 µM] | 37% | 7.1µM* | -11% | 6%
COc1ccc(-n2c(SCC(=O)N3CCC(C)CC3)nc3c([nH]c4ccccc43)c2=O)cc1 | nt | -2% | 13%[57 µM] | 4%[59 µM] | 6% | nt
CCOc1ccccc1OCCN1CCC(Cc2ccccc2)CC1 | -5% | 45µM* | -13% | 16µM* | 56µM* | -6%
CS(=O)(=O)Cc1nc2ccccc2oc1=O | ? | 26% | 20% | 40µM* | -22% | 7%
CCN(CC)c1ccc(/C=N/N(c2ccccc2)c2ccccc2)c(O)c1 | -6% | 8.9µM* | ? | ? | 10µM* | -25%
CSC1=NC(=O)/C(=C/c2ccc(SC)cc2)S1 | -1% | -21% | 19% | -27% | -15% | -2%
Nc1ccccc1NC1=CC(=O)CC(c2ccco2)C1 (centres undefined) | 8.9µM* | -26% | 3% | 10µM* | -2% | -10%[11.4 µM]
Cc1c(C(=O)N2CCCCCC2)c(S(=O)(=O)Nc2ccc(OC(F)(F)F)cc2)c(C)n1C | nt | -33% | 49% | -23%[59 µM] | -33% | nt
COc1ccc([C@H]2C(C#N)=C([S-])N[C@](C)(O)[C@@H]2[n+]2ccccc2)cc1 | 25µM* | 56µM* | -3% | 14µM* | -25% | -5%
O=C(CSc1nc2ccc(Cl)cc2[nH]1)Nc1ccc2[nH]c(=O)[nH]c2c1 | nt | ? | 15% | 5.6µM* | 3% | -3%
Cc1ccn2c(Nc3ccc4c(c3)OCO4)c(-c3ccco3)nc2c1 | nt | ? | ? | 4.5µM* | -37% | nt
